Compound in this test: Nc1ncnc2c1ncn2[C@@H]1O[C@H](COP(=O)(O)OP(=O)(O)OP(=O)(O)O)[C@@H](O)[C@H]1O [adenosine 5'-triphosphate]
The test is described as follows: log2 fold change of tryptic peptide abundance, ligand vs vehicle (limited proteolysis) (log2 ratio); higher = more trypsin-susceptible (destabilized). Particulars: ligand concentration: 5 mM; sample: E. coli desalted lysate; replicate design: treated before aliquoting. As to the method: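 HT-PELSA: desalted E. coli K-12 BW25113 lysate (with 12 mM MgCl2) incubated with 5 mM ATP (pH 7) or water for 30 min at 25 C, then a 4 min trypsin pulse at 22 C. Peptides were quantified by DIA-MS (4 replicates). Value is the peptide log2 fold change (treated/control); negative = stabilized. Scale: negative = ligand-stabilized region.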
Sequence of UniProt P27431 (P27431 whole entry): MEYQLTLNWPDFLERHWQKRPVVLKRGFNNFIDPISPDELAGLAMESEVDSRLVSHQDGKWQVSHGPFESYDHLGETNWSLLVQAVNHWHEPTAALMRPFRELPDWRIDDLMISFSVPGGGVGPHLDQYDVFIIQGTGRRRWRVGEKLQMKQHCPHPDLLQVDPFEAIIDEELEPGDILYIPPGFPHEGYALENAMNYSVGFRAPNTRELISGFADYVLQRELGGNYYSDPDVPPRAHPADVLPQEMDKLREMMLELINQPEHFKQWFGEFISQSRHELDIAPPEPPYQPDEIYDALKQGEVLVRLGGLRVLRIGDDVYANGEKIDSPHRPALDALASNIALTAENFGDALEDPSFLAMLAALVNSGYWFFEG
Sequence of UniProt P77555 (P77555 whole entry): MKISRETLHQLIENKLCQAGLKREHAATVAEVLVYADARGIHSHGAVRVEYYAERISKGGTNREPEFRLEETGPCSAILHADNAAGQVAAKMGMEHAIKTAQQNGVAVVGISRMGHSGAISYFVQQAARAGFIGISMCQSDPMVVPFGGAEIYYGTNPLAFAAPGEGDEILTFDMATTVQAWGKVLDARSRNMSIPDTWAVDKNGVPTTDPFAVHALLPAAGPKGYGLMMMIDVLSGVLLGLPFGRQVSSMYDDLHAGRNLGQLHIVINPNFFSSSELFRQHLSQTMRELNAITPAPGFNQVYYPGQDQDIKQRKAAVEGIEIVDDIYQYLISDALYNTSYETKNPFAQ
Sequence of UniProt P24230 (P24230 whole entry): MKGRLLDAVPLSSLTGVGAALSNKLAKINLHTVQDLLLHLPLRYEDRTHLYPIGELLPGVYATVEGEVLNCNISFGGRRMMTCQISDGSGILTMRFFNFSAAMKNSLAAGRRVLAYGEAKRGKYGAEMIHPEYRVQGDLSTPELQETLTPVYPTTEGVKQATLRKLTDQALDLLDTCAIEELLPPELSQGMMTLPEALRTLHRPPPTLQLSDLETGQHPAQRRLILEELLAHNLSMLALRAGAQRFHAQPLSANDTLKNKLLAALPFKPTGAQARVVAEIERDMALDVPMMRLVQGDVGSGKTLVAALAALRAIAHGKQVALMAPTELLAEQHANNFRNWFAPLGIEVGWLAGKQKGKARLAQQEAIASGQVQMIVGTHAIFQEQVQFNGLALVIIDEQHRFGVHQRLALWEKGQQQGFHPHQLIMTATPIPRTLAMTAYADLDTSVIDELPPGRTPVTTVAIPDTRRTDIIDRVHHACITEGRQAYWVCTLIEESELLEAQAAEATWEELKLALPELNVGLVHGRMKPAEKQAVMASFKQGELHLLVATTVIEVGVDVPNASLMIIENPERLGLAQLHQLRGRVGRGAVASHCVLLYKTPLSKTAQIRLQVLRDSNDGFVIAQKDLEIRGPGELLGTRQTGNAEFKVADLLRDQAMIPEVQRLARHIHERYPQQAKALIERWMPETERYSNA
Sequence of UniProt P37908 (P37908 whole entry): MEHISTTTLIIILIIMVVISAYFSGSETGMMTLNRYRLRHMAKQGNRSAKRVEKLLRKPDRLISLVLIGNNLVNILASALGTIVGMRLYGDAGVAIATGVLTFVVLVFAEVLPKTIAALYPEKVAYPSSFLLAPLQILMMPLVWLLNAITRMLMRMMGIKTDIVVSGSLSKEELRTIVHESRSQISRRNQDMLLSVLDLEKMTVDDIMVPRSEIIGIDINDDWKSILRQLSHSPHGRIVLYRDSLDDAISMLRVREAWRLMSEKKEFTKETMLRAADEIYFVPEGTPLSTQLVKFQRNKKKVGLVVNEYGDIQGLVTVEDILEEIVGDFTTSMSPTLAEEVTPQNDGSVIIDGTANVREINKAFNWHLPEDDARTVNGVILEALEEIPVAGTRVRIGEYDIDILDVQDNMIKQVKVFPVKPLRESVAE
Sequence of UniProt P14900 (P14900 whole entry): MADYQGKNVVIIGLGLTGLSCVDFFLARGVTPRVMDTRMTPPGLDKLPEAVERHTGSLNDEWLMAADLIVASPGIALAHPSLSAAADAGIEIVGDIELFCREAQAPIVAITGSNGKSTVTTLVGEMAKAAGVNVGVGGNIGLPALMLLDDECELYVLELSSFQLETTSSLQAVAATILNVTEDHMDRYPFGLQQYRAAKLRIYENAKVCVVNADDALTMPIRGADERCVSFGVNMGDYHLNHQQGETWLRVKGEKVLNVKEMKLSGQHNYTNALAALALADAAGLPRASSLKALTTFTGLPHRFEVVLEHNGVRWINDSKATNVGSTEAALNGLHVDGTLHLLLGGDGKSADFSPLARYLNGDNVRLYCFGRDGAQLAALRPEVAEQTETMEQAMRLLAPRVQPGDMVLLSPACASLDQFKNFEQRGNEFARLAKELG
As for “UniProt P77555 (peptide sequence: VEYYAER, peptide start residue: 49)”, the log2 fold change was -0.74. The same measure for “UniProt P37908 (peptide sequence: RNQDMLLSVLDLEK, peptide start residue: 188)”: -2.2; for “MurD (peptide sequence: YLNGDNVR, peptide start residue: 359) (UniProt P14900)”: -1.33. Turning to “UniProt P27431 (peptide sequence: EMMLELINQPEHFK, peptide start residue: 252)”, the log2 fold change stood at 0.714.

Take “UniProt P24230 (peptide sequence: TLVAALAALR, peptide start residue: 303)”: the log2 fold change is -1.21.

The values are drawn from the supplement of paper PMC12819154, “High-throughput peptide-centric local stability assay extends protein–ligand identification to membrane proteins, tissues and bacteria” (Nature Structural & Molecular Biology, 2025).
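Note: lysate desalted by size exclusion to strip endogenous ATP, peptide intensities built from DIA-NN precursor signals, and peptides missing any value discarded before comparison.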
